Test results: publication PMC4336329 (PLoS ONE, 2015)
Screen size: about 310,000 compounds; about 14,000 (4.5%) showed an effect of 50% or more. Effects have a minus sign here. Shown is part of a subset that was picked to be rich in strong results.

target: human ether-à-go-go-related gene (hERG) potassium channel (human, UniProt Q12809); experiment: primary screen, population patch clamp on CHO cells stably expressing hERG; higher = less effect of the substance
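Also: peak tail current of the secondary pulse compared with the same well before compound.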

Sequence of human ether-à-go-go-related gene (hERG) potassium channel (Q12809 whole entry, looked up): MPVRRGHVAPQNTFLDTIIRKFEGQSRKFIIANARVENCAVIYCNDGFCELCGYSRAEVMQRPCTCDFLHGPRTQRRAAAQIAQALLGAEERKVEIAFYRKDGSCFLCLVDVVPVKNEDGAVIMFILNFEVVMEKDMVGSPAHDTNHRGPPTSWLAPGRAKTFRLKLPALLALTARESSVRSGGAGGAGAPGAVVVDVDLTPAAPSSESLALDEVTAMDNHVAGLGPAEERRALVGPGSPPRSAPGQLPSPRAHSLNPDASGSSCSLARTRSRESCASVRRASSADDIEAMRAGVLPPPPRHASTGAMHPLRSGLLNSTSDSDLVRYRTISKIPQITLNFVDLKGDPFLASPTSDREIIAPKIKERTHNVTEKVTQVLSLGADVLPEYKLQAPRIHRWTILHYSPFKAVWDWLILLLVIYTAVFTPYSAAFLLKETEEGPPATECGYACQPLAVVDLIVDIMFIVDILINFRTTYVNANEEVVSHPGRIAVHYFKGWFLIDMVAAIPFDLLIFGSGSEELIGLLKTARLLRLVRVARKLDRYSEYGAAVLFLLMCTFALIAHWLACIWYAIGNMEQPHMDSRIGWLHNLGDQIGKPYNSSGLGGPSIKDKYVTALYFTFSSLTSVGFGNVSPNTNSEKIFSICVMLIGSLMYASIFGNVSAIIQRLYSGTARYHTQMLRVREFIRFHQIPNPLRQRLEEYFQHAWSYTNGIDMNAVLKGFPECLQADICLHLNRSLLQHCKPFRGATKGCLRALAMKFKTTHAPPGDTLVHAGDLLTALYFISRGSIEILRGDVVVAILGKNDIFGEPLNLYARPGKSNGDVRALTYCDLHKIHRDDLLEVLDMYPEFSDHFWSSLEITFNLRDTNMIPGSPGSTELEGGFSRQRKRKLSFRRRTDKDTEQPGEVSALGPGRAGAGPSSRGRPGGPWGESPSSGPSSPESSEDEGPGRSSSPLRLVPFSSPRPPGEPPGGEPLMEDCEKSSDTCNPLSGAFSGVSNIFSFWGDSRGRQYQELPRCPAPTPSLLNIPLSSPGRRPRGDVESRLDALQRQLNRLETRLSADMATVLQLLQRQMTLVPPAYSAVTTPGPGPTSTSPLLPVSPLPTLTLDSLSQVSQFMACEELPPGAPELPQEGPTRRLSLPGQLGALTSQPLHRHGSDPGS

| Structure (SMILES) | hERG current change (%, negative = inhibition) at 10uM |
| --- | --- |
| COc1ccc(NC(=O)NC2(C(=O)N3CCN(C)CC3)CCCCC2)cc1 | 9.88% |
| CCC(=O)N1N=C(c2ccc(Cl)cc2)CC1c1ccco1 (centres unmarked) | 0.74% |
| CCOC(=O)c1sc(NC(=O)CCN2CCCCCC2)c(C(=O)OCC)c1C | -24.7% |
| Cc1cccc(N=CC=C2OC(C)(C)C(C)(C)O2)c1 | 3.43% |
| COc1ccc(N(C)C(=O)c2cc3c(s2)-c2ccc(Cl)cc2S(=O)(=O)C3)c(OC)c1 | -58.5% |
| Cc1nnc(SCC(=O)Nc2ccc3c(c2)OCO3)n(N)c1=O | 11.3% |
| Cn1c(CN2CCCC2)nc2cc(NS(=O)(=O)c3ccccc3)ccc21 | 1.49% |
| N#CCCN1CCN(S(=O)(=O)c2ccc(S(=O)(=O)NC3CC3)cc2)CC1 | -1.76% |
| Cc1ccc(NS(=O)(=O)c2c(C)[nH]c(=O)[nH]c2=O)c(C)c1 | 24.3% |
| CCOc1ccc(S(=O)(=O)N(CC(=O)NCc2cccnc2)c2ccc(C)cc2)cc1 | -66.9% |
| C/C(CC(=O)Nc1ccccn1)=N\NC(=O)Cc1cccc2ccccc12 | 1.01% |
| O=C(NCc1ccncc1)C(=O)C1C(=O)Nc2ccccc21 (centres unmarked) | 11.6% |
| Cc1ccc(NP(=O)(c2ccccc2)c2nc3ccccc3s2)cc1 (centres unmarked) | 3.27% |
| CC(=O)c1ccc(-n2cc(C#N)c(=O)[nH]c2=O)cc1 | 18.9% |
| C/C(=N\NC(=O)CN1CCN(c2ccc(F)cc2)CC1)c1ccco1 | -30.3% |
| O=C(COc1ccccc1)NC1CCCCCCC1 | -4.51% |
| O=C(NCCc1ccccc1)C1CCN(S(=O)(=O)c2cccc3nonc23)CC1 | -10.5% |
| CC(=O)c1ccc(-n2nnnc2SCC(=O)Nc2cccc(NC(=O)c3ccco3)c2)cc1 | 6.89% |
| O=C(NC1CCCCC1)N1CCC(c2nc3ccc(Cl)cc3[nH]2)CC1 | -34.3% |
| Cl.c1ccc(CCn2nnnc2C(c2cccs2)N2CCN(Cc3ccc4c(c3)OCO4)CC2)cc1 (centres unmarked) | -24.1% |

| Structure (SMILES) | hERG current change (%, negative = inhibition) at 10uM |
| --- | --- |
| O=C(COc1ccc2ccccc2c1)NNC(=O)c1ccc([N+](=O)[O-])cc1 | -1.08% |
| COc1cc(NC(=S)NC(=O)CC(C)C)ccc1NC(=O)c1cc2ccccc2o1 | 19.7% |
| COC(=O)c1ccc(C)c(NC(=O)CCc2ccc(OC)c(OC)c2)c1 | 6.37% |
| CC(=O)c1cc2c(cc1NC(=O)c1cnc(C)cn1)OCO2 | 4.22% |
| c1ccc(CN2C3=NCCN3c3ccccc32)cc1 | -39.5% |
| NC(=O)CSc1cn(Cc2ccc(F)cc2)c2ccccc12 | 2.24% |
| Cl.Cn1cccc1CNCCc1ccccc1 | -1.74% |
| O=C(Nc1ccc(-c2nc3ccccc3o2)cc1)c1ccc(N2C(=O)C3C4C=CC(C4)C3C2=O)cc1 (centres unmarked) | 3.26% |
| COc1ccc(C(=O)Nc2ccc(CN3CCCCC3)cc2)cc1 | -40.3% |
| COc1ccc(OC)c(-c2nc(C(=O)NCCCN3CCOCC3)cc3c2[nH]c2ccccc23)c1 | -65.7% |
| Cc1cccc(NC(=O)Nc2cccc(Oc3c(F)c(F)c(F)c(F)c3F)c2)c1 | 8.83% |
| O=C(O)Cc1sc(NCCc2ccccc2)nc1-c1ccc(F)cc1 | 3.77% |
| OCCC1CN(Cc2nc(-c3ccccc3)cs2)CCN1C1CCCC1 (centres unmarked) | -66.4% |
| COc1cc(C(=O)OCC(=O)N2CCOCC2)c([N+](=O)[O-])cc1OC | 14.5% |
| CCOC(=O)N1CCN(C(=O)c2ccc3nc(N4CCCCC4)sc3c2)CC1 | -15.7% |
| O=C(CCn1nnc2ccccc21)N1CCC(O)(c2cccc(F)c2)CC1 | 4.12% |
| CCC(=O)N1CCc2cc(S(=O)(=O)CCC(=O)NCc3cccc(OC)c3)ccc21 | 13.8% |
| CCCCn1c(CN2CCN(c3ccc(F)cc3)CC2)nc2c1c(=O)n(C)c(=O)n2C | -25% |
| CCCCCCn1c(=O)c(C(=O)Nc2cnccn2)c(O)c2ccccc21 | 1.2% |
| C/C(=C1\SC(N2CCOCC2)=NC1=O)c1ccccc1 | -12.5% |

| Structure (SMILES) | hERG current change (%, negative = inhibition) at 10uM |
| --- | --- |
| Cc1ccc2c(c1)c1nnc(SCC(=O)Nc3cccc(Cl)c3C)nc1n2CC(=O)O | 19.6% |
| Cc1nonc1NC(=O)CSc1nnc(-c2ccoc2C)n1-c1cccc(Cl)c1 | -77.9% |
| O=C1C(NS(=O)(=O)c2ccc(Br)cc2)=C(N2CCCCC2)C(=O)c2ccccc21 | -33.1% |
| C=CCNc1cnn(-c2ccc(C)cc2)c(=O)c1Sc1ccc(C)cc1 | -79.4% |
| C=CCn1c(SCC(=O)Nc2ccc(F)cc2F)nnc1-c1cnccn1 | -58.8% |
| N#Cc1nc(COc2ccccc2)oc1N1CCN(Cc2ccccc2)CC1 | -21.9% |
| COc1ccc(NC(=O)CN2CCN(c3c(C)cc(C)cc3C)CC2)cc1 | 3.97% |
| CCOc1ccc(C(=O)NC(=S)Nc2ccccc2N2CCCCC2)cc1[N+](=O)[O-] | 11.7% |
| N=c1c(C(=O)NCc2ccco2)cc2c(=O)n3ccccc3nc2n1Cc1ccc(Cl)cc1 | -77.1% |
| Cl.NS(=O)(=O)c1ccc(CCNCc2cc(Br)ccc2OCc2ccccc2)cc1 | -71.8% |
| O=C(CCN1C(=O)[C@@H]2Cc3ccccc3CN2C1=O)NCc1ccc(Cl)cc1 | -64.2% |
| CCCCCC1CC(/C(C)=N/NC(N)=O)OC1=O (centres unmarked) | -7.05% |
| CCCn1c(CN2CCN(C(=O)OCC)CC2)nc2cc([N+](=O)[O-])ccc21 | -64% |
| COc1ccccc1Nc1nc(NCC2CCCO2)c2ccccc2n1.Cl (centres unmarked) | -59.6% |
| O=C(CN1CCCCC1)NC(=O)NCc1ccccc1 | 14.3% |
| O=C(OCC(=O)N1CCN(c2ccccc2)CC1)c1cc(Cl)ccc1[N+](=O)[O-] | -37% |
| CC1=C(C)CC(C(=O)Nc2cccc(Cl)c2)C(C(=O)O)C1 (centres unmarked) | 9.8% |
| O=C(Nc1ccc2nc3ccccc3nc2c1)c1ccc(Br)cc1 | 17.9% |
| O=C(Oc1c(CN2CCOCC2)cc(Cl)c2cccnc12)c1cccs1 | -21.9% |
